Results filed as inconclusive are left out. A number with no mark means an inactive call. Active and inactive are the calls of the source. Calls follow the shape of the dose curve; as a rule, active = well fitted cell-killing curve with a large enough effect; inconclusive = small, poorly fitted or top-dose-only effect, or effect the other way; inactive = flat fitted curve, though single readings scatter.
% is scaled to controls: 0 for no effect and ±100 for the full control effect; potency is read from the fitted curve at half-maximal effect.

The experiment can be described thus: qHTS for Inhibitors of ATXN expression: Validation of Cytotoxic Assay (AID 588349). As to conditions: cytotoxicity counter-screen for ATXN expression inhibitors, cell viability; series mostly up to 57.1 µM; activity change, negative = cytotoxicity: at the top concentration. The source says:
Spinocerebellar ataxia type 2 (SCA2) is a multisystem neurodegenerative disease caused by a dominantly-acting mutation leading to expansion of a polyQ domain in the ataxin-2 protein (ATXN2). SCA2 patients develop progressive ataxia and later lose function in other neuronal systems. Prominent parkinsonian signs develop in some patients. Similar to many neurodegenerative disorders, no symptomatic or disease-modifying treatments are known.
The primary objective of project is to identify compounds inhibiting ATXN2 expression and to test them for efficacy in SCA2 mouse models. To this end, in a collaboration between Dr. Daniel Scoles and scientists at NCGC, a cell-based assay adapted to high-throughput screening has been developed to screen the NIH Molecular Libraries Small Molecule Repository (MLSMR). Confirmed qHTS active compounds will be tested for toxicity against the human neuron-like SH-SY5Y cell line. This line is the parental cell type used to generate the transgenic line used in the primary assay, and so should provide an isogenic control to test the inherent toxicity of qHTS actives.
NIH Chemical Genomics Center [NCGC]
NIH Molecular Libraries Probe Centers Network [MLPCN]
Assay Submitter (PI): Stefan Pulst and Daniel Scoles, University of Utah
HEK293 cultured cells will be dosed with titrated compounds and incubated for 72 hr at 37 degrees C. Toxicity will be assessed using the CellTiter Glo kit (Promega), which uses intracellular ATP concentration as a viability marker.
(qHTS replaces the single test concentration by a dilution series.)
With `CN(C)CC[C@@H](c1ccc(Br)cc1)c1ccccn1`, the “activity change, negative = cytotoxicity” value is -8.86%.
The same measure, in the same setting: then `CC(=O)Oc1cc(C(C)C)c(OCCN(C)C)cc1C`, with -22.1%; and `C[C@@H](O)[C@H]1C(=O)N2C(C(=O)O)=C(SCCN=CN)C[C@H]12`, with -2.27%; and `CCN1CCc2nc(N)oc2CC1`, with -6.88%.
As for `Cc1nc2c([nH]1)c(=O)n(C)c(=O)n2Cc1ccco1`, the “activity change, negative = cytotoxicity” value is -6.96%.
For `c1cnc(N2CCN(Cc3ccc4c(c3)OCO4)CC2)nc1`, the “activity change, negative = cytotoxicity” value was -5.82%.
On to `CCN(CC)CC(=O)Nc1c(C)cccc1C`, for which the “activity change, negative = cytotoxicity” value was -11%.
With `Cc1ccc(Cl)c(Nc2ccccc2C(=O)O)c1Cl`, the “activity change, negative = cytotoxicity” value is -16.9%.
`COC(=O)C1=C(C)NC(C)=C(C(=O)OCCN(C)Cc2ccccc2)C1c1cccc([N+](=O)[O-])c1` (stereo not given): the Potency was 20 µM (active).
On to `NCCCNCCSP(=O)(O)O`, for which the “activity change, negative = cytotoxicity” value is -12.2%.
The same measure, in the same setting: for `CC(=O)OCC1=C(C(=O)O)N2C(=O)[C@@H](NC(=O)Cc3cccs3)[C@H]2SC1` the value was -16.5%; for `CC(C)NCC(O)c1cc(O)cc(O)c1` (stereo not given), -3.88%.
With `CN(C)CCOC(=O)COc1ccc(Cl)cc1`, the “activity change, negative = cytotoxicity” value is 19.4%.
`CSc1ccc(C(=O)c2[nH]c(=O)[nH]c2C)cc1`: the “activity change, negative = cytotoxicity” value is 17.2%.
As to `CCCCCCCC/C=C\CCCCCCCC(=O)NCc1ccc(O)c(OC)c1`, the “activity change, negative = cytotoxicity” value was -17%.
Still for that read-out and setting: then `Nc1c2c(nc3ccccc13)CCCC2O` (stereo not given), with -14.4%.
Same read-out and setting: then `CN1C[C@H](C(=O)N[C@]2(C)O[C@@]3(O)[C@@H]4CCCN4C(=O)[C@H](Cc4ccccc4)N3C2=O)C[C@@H]2c3cccc4[nH]cc(c34)C[C@H]21`, with -27%; and `C[C@H](CS)C(=O)N1CCC[C@H]1C(=O)O`, with -11.4%; and `O=C1NCN(c2ccccc2)C12CCN(CCCC(c1ccc(F)cc1)c1ccc(F)cc1)CC2`, with -8%.
As for `COc1ccc(CN(CCN(C)C)c2ccccn2)cc1`, the “activity change, negative = cytotoxicity” value was -7.49%.
Turning to `CCOC(=O)c1cnc2c(cnn2CC)c1NN=C(C)C`, the “activity change, negative = cytotoxicity” value is 14.4%.
Take `Cc1nnc(SCC2=C(C(=O)O)N3C(=O)[C@@H](NC(=O)Cn4cnnn4)[C@H]3SC2)s1`: the “activity change, negative = cytotoxicity” value is -6.27%.
The same measure, in the same setting: for `CC(C)[N+](C)(CCOC(=O)C1c2ccccc2Oc2ccccc21)C(C)C` the value was 2.7%.
Same read-out and setting: for `CCCN(CCC)C(=O)C(CCC(=O)O)NC(=O)c1ccccc1` (stereo not given) the value was -16.4%; for `Cc1scc2c1N(C(=O)CN1CCN(C)CC1)c1ccccc1NC2=O`, -5.43%; for `Cc1ccc(=O)n(-c2ccccc2)c1`, 1.95%.
Turning to `CCN1CCC[C@H]1CNC(=O)c1c(O)c(Cl)cc(Cl)c1OC`, the “activity change, negative = cytotoxicity” value is -11%.
On to `NC1=NCC2c3ccccc3Cc3ccccc3N12` (stereo not given), for which the “activity change, negative = cytotoxicity” value is -21.1%.
As for `Cc1nc2sccn2c(=O)c1CCN1CCC(=C(c2ccc(F)cc2)c2ccc(F)cc2)CC1`, the “activity change, negative = cytotoxicity” value is -11.3%.
On the same count and under the same terms, for `CN(C)C/C=C(/c1ccc(Br)cc1)c1cccnc1` the value was 5.87%; for `CCO/C([O-])=N/c1c[n+](N2CCOCC2)no1`, -10.9%.
For the compound `CCCCNc1ccc(C(=O)OCCN(C)C)cc1`, the “activity change, negative = cytotoxicity” value was -27.5%.
Take `O=C1CC2(CCCC2)CC(=O)N1CCCCN1CCN(c2ncccn2)CC1`: the “activity change, negative = cytotoxicity” value is -10.4%.
For the compound `CCCN(CCC)CCc1cccc2c1CC(=O)N2`, the “activity change, negative = cytotoxicity” value was -17.2%.
In the case of `CCn1cc(C(=O)O)c(=O)c2cc3c(cc21)OCO3`, the “activity change, negative = cytotoxicity” value is -0.262%.
Turning to `OCCN1CCN(CC/C=C2/c3ccccc3Sc3ccc(C(F)(F)F)cc32)CC1`, the Potency was 28.2 µM (active).
Take `C[n+]1cc2c3c(ccc2c2ccc4cc5c(cc4c21)OCO5)OCO3`: the Potency was 3.55 µM (active).
Take `C(=C\c1ccccc1)/CN1CCN(C(c2ccccc2)c2ccccc2)CC1`: the “activity change, negative = cytotoxicity” value was 3.93%.
Turning to `CC[N+](C)(C)c1cccc(O)c1`, the “activity change, negative = cytotoxicity” value is -7.42%.
Turning to `C[N+](C)(C)CCCCCCCCCC[N+](C)(C)C`, the “activity change, negative = cytotoxicity” value is -4.4%.

Values taken from PubChem BioAssay (NCATS).
